Holding throughout (assay): PBM binding z-score (relative to random genomic background probes); higher = stronger binding; sequences stand for … in GC…GCGATTGACAGCGTAGAATGAAGG
The test system of assay [1] is FXR:RXRa (NR concentration 270 nM, RXRa partner concentration 90 nM). The method in brief: (§1)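 Binding buffer was PBS pH 7.4 with 2% milk, 0.02% Triton X-100, 1 mM DTT, 0.2 mg/mL BSA and 0.4 mg/ml salmon testes DNA. In it, ligand-free nuclear receptor dimers were incubated 1 h on custom Agilent 4×180K protein-binding microarrays carrying double-stranded probes. Antibodies against each partner (one per run) detected binding, and z-scores were calculated against random background probes after regression normalization of scanned fluorescence.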

The test system of assay [2] is LXRa:RXRa (NR concentration 270 nM, RXRa partner concentration 90 nM). The method in brief: as §1
The subject of assay [3] is LXRa homodimer (NR concentration 270 nM). The method in brief: as §1
The test system of assay [4] is LXRb:RXRa (NR concentration 270 nM, RXRa partner concentration 90 nM). The method in brief:
as §1

Assay [5] deals with LXRb homodimer (NR concentration 270 nM). The method in brief: as §1
The test system of assay [6] is PPARa:RXRa (NR concentration 270 nM, RXRa partner concentration 90 nM). The method in brief: as §1
Assay [7] has as its system PPARg:RXRa (NR concentration 180 nM, RXRa partner concentration 90 nM). The method in brief: as §1
Assay [8] concerns PPARg:RXRa 270nM:90nM, anti-RXR (NR concentration 270 nM, RXRa partner concentration 90 nM). The method in brief: as §1
The test system of assay [9] is PPARg:RXRa 30nM:10nM, anti-RXR (NR concentration 30 nM, RXRa partner concentration 10 nM). The method in brief:
as §1

Assay [10] has as its system PPARg:RXRa 90nM:30nM, anti-RXR (NR concentration 90 nM, RXRa partner concentration 30 nM). The method in brief: as §1
Assay [11] concerns PPARg:RXRa DBDmut IVT, anti-RXR (DBD mutation: RXRa K156A/R161A, NR concentration 270 nM, RXRa partner concentration 90 nM). The method in brief: as §1
The subject of assay [12] is PPARg:RXRa IVT, anti-PPARg (NR concentration 270 nM, RXRa partner concentration 90 nM). The method in brief: as §1
Assay [13] relates to PPARg DBDmut:RXRa IVT, anti-PPARg (DBD mutation: PPARg1 K132A/R137A, NR concentration 270 nM, RXRa partner concentration 90 nM). The method in brief: as §1
In assay [14] the test system is PPARg DBDmut IVT, anti-PPARg (DBD mutation: PPARg1 K132A/R137A, NR concentration 270 nM). The method in brief:
as §1

The subject of assay [15] is PPARg homodimer (NR concentration 180 nM). The method in brief:
as §1

Assay [16] relates to PXR:RXRa (NR concentration 270 nM, RXRa partner concentration 90 nM). The method in brief:
as §1

Assay [17] concerns PXR homodimer (NR concentration 270 nM). The method in brief:
as §1

Assay [18] has as its system RARa:RXR (NR concentration 270 nM, RXRa partner concentration 90 nM). The method in brief:
as §1

Assay [19] relates to RARa homodimer (NR concentration 270 nM). The method in brief:
as §1

Assay [20] concerns RARb:RXRa (NR concentration 270 nM, RXRa partner concentration 90 nM). The method in brief: as §1

We go through 7 sequences from the supplement of paper PMC6555819.

In the case of GCGACTGGGGTATCAGCAGGTTACCATAACTTAA, the PBM binding z-score in assay [1] was -0.215; in assay [2] it was 0.488; in assay [3] it was -0.233; in [4] it was 0.757; in [5] it was -0.459; in assay [6] it was 0.871. Further, the PBM binding z-score in [7] is 0.146; in assay [8], 0.0504; in assay [9], -0.489; in [10] it was -0.489; in [11], 1.21; in assay [12] it was 0.938. The PBM binding z-score was -0.348 in assay [13]; -0.554 in assay [14]; 0.313 in assay [15]; -0.149 in [16]; -0.238 in assay [17]; 0.3 in [18]. The figures for the PBM binding z-score in [19] and in assay [20] were -0.218 and 0.249, respectively.

On to GGAACGAGGGCAAAGTTGATAGCATCTGTCGACG, for which the PBM binding z-score is 1.45 in assay [1]; 0.921 in [2]; -0.231 in assay [3]; 1.07 in assay [4]; -0.272 in [5]; 4.11 in assay [6]. For the same sequence, the PBM binding z-score in assay [7] amounted to 6.65; in assay [8], 7.24; in [9] it was 5.84; in [10] it was 7.47; in assay [11], 3.97; in assay [12] it was 4.32. The PBM binding z-score is 0.506 in assay [13]; -0.103 in assay [14]; -0.0124 in assay [15]; 1.14 in assay [16]; -0.0271 in assay [17]; 1.56 in [18]. Further, the PBM binding z-score in assay [19] was -0.075; in assay [20], 2.37.

In the case of TCTTGTAGTTCAAGCAGGTTAAGAAAGCCTGAGT, the PBM binding z-score in assay [1] was 1.59; in assay [2] it was 1.72; in assay [3], 0.316; in [4] it was 1.5; in assay [5] it was -0.0715; in [6] it was 2.02. Moreover, the PBM binding z-score is -0.535 in [7]; 1.65 in assay [8]; 2.53 in [9]; 1.94 in [10]; 1.37 in [11]; 0.625 in [12]. The PBM binding z-score was -0.45 in assay [13]; -0.0561 in [14]; 0.815 in assay [15]; 2.26 in assay [16]; 1.78 in [17]; 1.59 in [18]. The PBM binding z-score turned out to be 0.00762 in [19] and 2.3 in assay [20].

With ATCGAAAGGGCGACGAGGTGAGTATACACCGTTT, the PBM binding z-score in [1] was 0.314; in assay [2] it was 0.222; in assay [3], -0.247; in [4], 0.0783; in assay [5], -0.352; in assay [6] it was 0.902. For the same sequence, the PBM binding z-score in [7] was 0.873; in assay [8] it was 0.152; in [9], 0.164; in assay [10], -0.136; in [11] it was -0.129; in assay [12], 0.9. Further, the PBM binding z-score in assay [13] amounted to 0.582; in assay [14], 0.302; in assay [15] it was 0.304; in [16], 0.264; in [17], 0.172; in [18] it was 0.542. The PBM binding z-score in assay [19] stood at 0.176; in assay [20] it was 1.74.

Regarding ACTCGGAGAACAAAGGTCAGAGCTACGCCAGTGA, the PBM binding z-score in assay [1] was determined as 3.2; in [2], 3.85; in assay [3], 1.8; in [4] it was 3.29; in [5], 0.2; in assay [6], 4.69. Besides, the PBM binding z-score in assay [7] was determined as 5.98; in assay [8] it was 5.81; in assay [9], 4.63; in assay [10] it was 6.07; in [11], 0.49; in assay [12], 2.78. In addition, the PBM binding z-score in [13] is 0.171; in assay [14], -0.0554; in assay [15], 1.94; in assay [16], 3.41; in [17] it was 0.0377; in assay [18], 3.89. Also, the values for the PBM binding z-score in [19] and in assay [20] were 0.493 and 4.21, respectively.

Consider GGAACGAGGGCAAAGTTGATAACATCTGTCGACG, for which the PBM binding z-score in [1] is 1.57; in assay [2], 1.1; in assay [3], -0.134; in assay [4] it was 1.12; in assay [5], -0.18; in [6], 4.13. The PBM binding z-score in assay [7] is 7.22; in assay [8] it was 7.08; in assay [9], 6.1; in assay [10] it was 7.67; in [11], 3.83; in assay [12], 4.15. Also, the PBM binding z-score stood at 0.399 in [13]; 0.51 in [14]; 1.5 in assay [15]; 1.23 in [16]; 0.336 in assay [17]; 1.49 in [18]. Moreover, the PBM binding z-score in assay [19] amounted to 0.102; in [20], 2.25.

With CAAACTAGGTCAAGAGGTCAAAGTCCGCTTCCCG, the PBM binding z-score in assay [1] worked out at 7.09; in assay [2] it was 6.37; in assay [3] it was 6.55; in [4], 5.7; in assay [5], 1.96; in assay [6], 6.67. Also, the PBM binding z-score in assay [7] is 9.95; in assay [8], 8.33; in [9], 6.28; in [10], 8.63; in assay [11] it was 8.49; in assay [12], 8.35. The PBM binding z-score is 2.14 in assay [13]; 1.19 in [14]; 6.92 in assay [15]; 6.2 in assay [16]; 2.86 in assay [17]; 7.83 in assay [18]. The PBM binding z-score came to 3.01 in assay [19] and 5.53 in assay [20].
